From PubChem BioAssay AID588342 (National Center for Advancing Translational Sciences (NCATS), 2011)
Among all 360,000 compounds or so, about 25,000 (6.9%) were called active. Roughly 9% stayed inconclusive and do not appear here. The full list was thinned out, with actives kept by preference. Values without a mark were called inactive. The call rests on the fitted dose curve; in most records, active means well fitted inhibition curve with a large enough effect; inconclusive means small, poorly fitted or top-dose-only effect; inactive means flat fitted curve, though single readings scatter.

What follows are molecules tested against Luciferin 4-monooxygenase (Photinus pyralis) (UniProt P08659) (assay: qHTS profiling assay for firefly luciferase inhibitor/activator using purifed enzyme and Km concentrations of substrates (counterscreen for miR-21 project)). Conditions: purified FLuc, luminescence inhibition; series mostly up to 57.5 µM; activity change, negative = inhibition: at the top concentration.
Method in brief: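 Biochemical qHTS of compounds, final roughly 60 µM downward over six points, against 10 nM purified firefly luciferase using Km concentrations of substrates (10 uM D-luciferin, 10 uM ATP) in Tris acetate pH 7.5 buffer; luminescence output.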
Further: nearly all actives have a fitted effect of over 55% in size.
Potency means the concentration at half of the fitted maximal effect.
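Wherever activity change, negative = inhibition is given: plate controls were vehicle for no effect and reference inhibitor for full effect.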

Sequence of Luciferin 4-monooxygenase (Photinus pyralis) (P08659 whole entry, looked up): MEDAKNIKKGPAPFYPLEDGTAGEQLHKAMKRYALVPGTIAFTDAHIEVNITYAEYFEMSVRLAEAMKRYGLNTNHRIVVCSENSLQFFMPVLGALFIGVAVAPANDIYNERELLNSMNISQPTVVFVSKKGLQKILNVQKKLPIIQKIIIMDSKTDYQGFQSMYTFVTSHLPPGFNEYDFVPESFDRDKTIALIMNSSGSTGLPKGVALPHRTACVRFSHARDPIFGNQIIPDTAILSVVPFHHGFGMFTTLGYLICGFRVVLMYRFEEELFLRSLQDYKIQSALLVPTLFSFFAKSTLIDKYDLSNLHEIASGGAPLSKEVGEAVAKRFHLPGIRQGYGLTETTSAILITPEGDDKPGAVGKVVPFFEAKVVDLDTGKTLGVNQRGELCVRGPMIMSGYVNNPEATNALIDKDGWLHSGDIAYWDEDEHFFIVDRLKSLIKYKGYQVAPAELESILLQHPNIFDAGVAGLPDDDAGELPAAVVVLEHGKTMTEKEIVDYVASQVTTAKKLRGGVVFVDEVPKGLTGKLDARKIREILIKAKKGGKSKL

Going from CC(=O)Nc1ccc(NC(=O)COC(=O)c2ccccc2C(=O)c2ccccc2)cc1 to Cc1cccc(C)c1NC(=O)COC(=O)c1ccccc1O, the “activity change, negative = inhibition” value falls from -0.276% to -0.453%.

First: Cc1ccc(S(=O)(=O)N(C)CC(=O)OCC(=O)Nc2ccccc2)cc1
Second: CN(c1ccccc1)S(=O)(=O)c1cccc(NC(=O)Cc2ccc(Cl)cc2)c1
The “activity change, negative = inhibition” value of the first is higher: -3.85% for the first, -14.1% for the second.

First: COc1ccc2c(c1OC)C(=O)N(c1ncn[nH]1)C2
Second: COc1cc(C(=O)N2C(=O)c3cccc(N)c3C2=O)cc(OC)c1OC
The “activity change, negative = inhibition” value of the first is lower: 1.33% for the first, 2.66% for the second.

First: CCOc1ccc(CC(=O)NCCc2csc3nc(-c4ccccc4F)nn23)cc1
Second: C#CC(C)(CC)NC(=O)Cn1nnc(-c2ccc(OCc3c(F)cccc3Cl)cc2)n1 (centres undefined)
The “activity change, negative = inhibition” value of the first is higher: -11% for the first, -16.2% for the second.

Compared with O=C(NCc1ccc(F)cc1)c1ccc2nc(N3CCCCC3)sc2c1, O=C(NCCc1cccc(F)c1)C1CCCN(c2nc3ccccc3s2)C1 (centres undefined) is higher in “activity change, negative = inhibition” value: -9.13% for the first, -1.62% for the second.

Going from Cc1nc(N2CCCCC2)sc1C=O to COc1cc(OC)cc(C(=O)NCC(=O)N2CCCCCCC2)c1, the “activity change, negative = inhibition” value falls from 4.38% to 1.74%.

Compared with CN(C)CCCN(C(=O)c1ccc(S(=O)(=O)N2CCCCCC2)cc1)c1nc2cc3c(cc2s1)OCCO3, CN(C)CCCN(C(=O)c1ccc(S(=O)(=O)N2CCCCCC2)cc1)c1nc2ccc(Br)cc2s1 is lower in “activity change, negative = inhibition” value: 4.03% for the first, 1.44% for the second.

Going from Cc1nc2ccn(Cc3cccs3)c(=O)c2cc1C(=O)NCc1ccc(Cl)cc1 to Cc1nc2ccn(Cc3cccnc3)c(=O)c2cc1C(=O)N1CCN(c2ccccc2F)CC1, the “activity change, negative = inhibition” value falls from -0.0141% to -2.88%.

Compared with O=C(CSc1nnc(CN2CCCC2)n1-c1ccc(F)cc1)c1ccc2c(c1)OCO2, Cc1cc(NC(=O)CSc2nc(=O)cc(N)n2-c2ccc(F)cc2)no1 is lower in “activity change, negative = inhibition” value: 2.79% for the first, -2.26% for the second.

Going from O=C(CN1CCN(c2ccccc2O)CC1)NC(=O)NCc1ccccc1 to CSCCC(NC(=O)c1ccccc1)C(=O)N1CCN(Cc2ccc(Cl)cc2)CC1 (centres undefined), the “activity change, negative = inhibition” value falls from 12.3% to 4.35%.

Compared with COc1ccc(S(=O)(=O)Nc2ccc3cn[nH]c3c2)cc1[N+](=O)[O-], CCOc1ccc(S(=O)(=O)Nc2nc3cc(OC)ccc3s2)cc1 is lower in “activity change, negative = inhibition” value: 2.65% for the first, 2.11% for the second.

Compared with CCOC(=O)Cc1csc(SCC(=O)Nc2ccc(C)cc2F)n1, CCOC(=O)CNC(=O)c1cc2c(=O)n3cccc(C)c3nc2s1 is lower in “activity change, negative = inhibition” value: 2.01% for the first, -11.1% for the second.

First: CCOC(=O)c1ccccc1NC(=O)CCc1c(C)nc2c(c1C)c(=O)n(C)c(=O)n2C
Second: COC(=O)c1ccc(NC(=O)CCc2c(C)nc3c(c(C)nn3-c3ccc(C)cc3)c2C)cc1
The “activity change, negative = inhibition” value of the first is higher: -0.937% for the first, -4.68% for the second.

First: CCc1cccc(C)c1NC(=O)COC(=O)CC1CCCC1
Second: CCc1ccccc1NC(=O)c1ccc(F)c(S(=O)(=O)NC2CCCCCC2)c1
The “activity change, negative = inhibition” value of the first is higher: 0.287% for the first, -2.22% for the second.

Compared with O=c1[nH]c(CN2CCOCC2)nc2cc(Cl)ccc12, NC(=O)Cc1nc2scc(-c3ccc(Cl)cc3)c2c(=O)[nH]1 is lower in “activity change, negative = inhibition” value: 2.21% for the first, 0.326% for the second.

Compared with COc1cccc(N(CC(=O)Nc2cccc(N(C)S(C)(=O)=O)c2)S(C)(=O)=O)c1, NS(=O)(=O)c1ccc2nc(NC(=O)COc3ccccc3)sc2c1 is lower in “activity change, negative = inhibition” value: 1.64% for the first, 0.17% for the second.

Going from O=C(Nc1ccc(Cl)cc1)Nc1ccc(Oc2cccnc2)nc1 to O=C(CCOc1ccccc1)N(Cc1cccnc1)c1nc2ccc(Cl)cc2s1, the “activity change, negative = inhibition” value rises from -28.9% to -5.41%.

Compared with COc1ccc(-n2c(=O)c3c(c4cc(OC)ccc4n3C)n(Cc3cccc(C)c3)c2=O)cc1, COc1ccc(CCNC(=O)c2ccc3c(c2)sc2nc(-c4ccc(C)cc4)cn23)cc1OC is higher in “activity change, negative = inhibition” value: -0.917% for the first, -0.481% for the second.

Going from Cc1cc(C)cc(NC(=O)CSc2ccccc2)c1 to CC(=O)Nc1ccccc1NC(=O)c1cc(C)cc(C)c1, the “activity change, negative = inhibition” value rises from -4.76% to 3.27%.

Compared with CCc1ccc(N2C(=O)CN(S(=O)(=O)CC)CC2(C)C(=O)NC2CCCCC2)cc1 (centres undefined), O=C(NC1CC(=O)N(c2ccc(F)cc2)C1)C1CCCCC1 (centres undefined) is higher in “activity change, negative = inhibition” value: -6.49% for the first, 1.54% for the second.

Compared with CC(=O)c1cccc(Nc2ccc3cc(S(=O)(=O)N4CCC(C)CC4)ccc3n2)c1, CC1CCCN(S(=O)(=O)c2ccc3[nH]c(=O)cc(C(=O)NCCc4ccc(Cl)cc4)c3c2)C1 (centres undefined) is higher in “activity change, negative = inhibition” value: 0.763% for the first, 0.984% for the second.

First: N/C(=N\OC(=O)/C=C/c1ccccc1)c1ccc(Br)cc1
Second: N/C(=N\OC(=O)N1c2ccccc2Sc2ccccc21)c1ccc(Br)cc1
The “activity change, negative = inhibition” value of the first is lower: -17% for the first, -12.5% for the second.

Compared with Cc1ccc(-c2cc(C(F)(F)F)c(C#N)c(SCC(=O)Nc3ccccc3)n2)cc1, CC(C(=O)N(C)CC(=O)Nc1ccccc1C(F)(F)F)N1C(=O)c2ccccc2C1=O (centres undefined) is lower in “activity change, negative = inhibition” value: -0.837% for the first, -1.6% for the second.

Compared with COC(=O)/C=C/C(=O)NCc1ccco1, O=C(NCc1ccco1)C1(c2ccc(Cl)cc2)CCCC1 is higher in “activity change, negative = inhibition” value: -0.0929% for the first, 5.76% for the second.

First: COc1ccccc1CNC(=O)C(Cc1ccccc1)NS(=O)(=O)c1ccc2c(c1)oc(=O)n2C (centres undefined)
Second: COc1ccc(CNc2nc(-c3ccccc3)nn2C(=O)c2ccccc2OC)cc1
The “activity change, negative = inhibition” value of the first is lower: -2.22% for the first, 3.74% for the second.

Compared with CCOc1c(Br)cc(/C=C2\C(=O)N(CCC#N)N=C2C)cc1OC, C/C=C/c1ccc(OCCOc2ccc(C=O)cc2OC)c(OC)c1 is higher in “activity change, negative = inhibition” value: -14.2% for the first, 11.6% for the second.

Compared with COc1ccc(N2C(=O)CC(Nc3ccc(F)cc3)C2=O)c([N+](=O)[O-])c1 (centres undefined), COc1ccc(Nc2cc(=O)oc3ccccc23)cc1 is higher in “activity change, negative = inhibition” value: 0.0586% for the first, 1.53% for the second.

First: COc1cc(CN2CC(C)CC(C)C2)cc([N+](=O)[O-])c1O (centres undefined)
Second: CCn1c(=O)cc(OCC(=O)Nc2cc(Cl)c(OC)cc2OC)c2ccccc21
The “activity change, negative = inhibition” value of the first is higher: -0.254% for the first, -0.432% for the second.

Going from COc1cc(C=O)ccc1Oc1nnnn1-c1ccccc1 to COc1ccc2oc(=O)cc(-c3cc4ccccc4o3)c2c1, the “activity change, negative = inhibition” value rises from 5.93% to 6.35%.

Going from COc1cccc2c1cc1c(=O)n(CC(=O)N3CCN(c4cccc(Cl)c4)CC3)nc(C)n12 to Cc1cc2c(cc3c(SCc4cccc(Cl)c4)nnc(C)n32)o1, the “activity change, negative = inhibition” value falls from 2.9% to -12.8%.

Compared with CCOc1ccc(-c2nonc2NC(=O)c2oc3ccc(CC)cc3c2C)cc1, COc1ccc(-c2cc(C(=O)NCCCn3ccnc3)no2)cc1 is lower in “activity change, negative = inhibition” value: -1.22% for the first, -16.1% for the second.

First: NC1=NC(c2cc(F)cc(F)c2)n2c(nc3ccccc32)N1 (centres undefined)
Second: O=C(Nc1nc2ccc(F)cc2s1)c1nc(SCc2ccccc2F)ncc1Cl
The “activity change, negative = inhibition” value of the first is lower: -6.24% for the first, 0.507% for the second.

Going from CC(C(=O)NC1CCCCC1)N1C(=O)c2cccc3cccc1c23 (centres undefined) to CN1C(=O)/C(=C/c2ccc(C(=O)NC3CCCC3)cc2)Oc2ccccc21, the “activity change, negative = inhibition” value falls from -0.249% to -12.8%.

Compared with N#Cc1ccc(OCC(=O)NC(=O)NC2CCS(=O)(=O)C2)cc1 (centres undefined), NS(=O)(=O)c1cc(C(=O)OCC(=O)NNC(=O)c2ccccc2)ccc1Cl is higher in “activity change, negative = inhibition” value: -1.14% for the first, 2.64% for the second.

Compared with CN1CCC(=NNC(=O)c2ccc(N(Cc3ccc(Cl)cc3)S(C)(=O)=O)cc2)CC1, CC(NC(=O)c1cccc(S(=O)(=O)N2CCc3ccccc3C2)c1)c1ccco1 (centres undefined) is higher in “activity change, negative = inhibition” value: -2.34% for the first, 2.97% for the second.

Going from CCCn1nnnc1NC(=O)COc1ccc(Cl)cc1C to CCOCCCNC(=O)c1c(NC(=O)Cc2coc3ccc(C)cc23)sc2c1CCC2, the “activity change, negative = inhibition” value falls from -1.34% to -9.67%.

First: Cc1cc(Nc2ccccc2)n(CCC#N)n1
Second: Cc1ccc(S(=O)(=O)c2nc(NCCCn3ccnc3)sc2Cl)cc1
The “activity change, negative = inhibition” value of the first is higher: 5.51% for the first, 1.48% for the second.

First: CSc1ncccc1C(=O)Nc1ccc(C)cn1
Second: Cc1ccc2nc(-c3ccncc3)cc(C(=O)Nc3ccc(OC(F)F)cc3)c2c1
The “activity change, negative = inhibition” value of the first is higher: -0.899% for the first, -7.69% for the second.

Going from Cc1ccc(/C=C(\C#N)C(=O)Nc2cc(C)ccc2C)cc1 to COC(=O)c1ccc(NC(=O)C(C)N2C(=O)c3ccccc3C2=O)cc1 (centres undefined), the “activity change, negative = inhibition” value rises from -2.09% to -2.02%.

First: NS(=O)(=O)c1ccc2nc(NC(=O)CS(=O)(=O)c3ccc(F)cc3)sc2c1
Second: N#C/C(=C\c1cccc(F)c1)c1nc(-c2cc3c(ccc4ccccc43)oc2=O)cs1
The “activity change, negative = inhibition” value of the first is lower: -8.95% for the first, -2.19% for the second.

With COc1ccc(-c2onc(C)c2-c2ccc3c(c2)OCCO3)c(O)c1 the “activity change, negative = inhibition” value was -10.2%.

In the case of O=C(COC(=O)C1CC2C=CC1C2)Nc1ccccc1 (centres undefined), the Potency is reported as 16.9 µM (active).
COc1ccc2c(c1OC)C(=O)N(c1ccc(O)cc1)C2 was tested, and the Potency was 15.1 µM (active).
Brc1ccc2nc(N3CCCC3)sc2c1 was tested, and the Potency was 7.57 µM (active).
For c1c2c(cc3sc(N4CCCCC4)nc13)OCCO2, the Potency was 0.213 µM (active).
With Fc1ccc2nc(N3CCCCC3)sc2c1 the Potency was 4.78 µM (active).
CCOc1cccc2cc(C(=O)OCC(=O)Nc3c(C)cccc3CC)c(=O)oc12 was tested, and the Potency was 15.1 µM (active).
In the case of O=c1[nH]c(CCl)nc2cc(-c3ccc(Cl)cc3)sc12, the Potency is reported as 0.107 µM (active).
With CN(c1cccc(NC(=O)Nc2ccc(Cl)cc2)c1)S(C)(=O)=O the Potency was 2.39 µM (active).
CSCc1ccc(C(=O)Nc2cc(C)cc(C)c2)cc1 was tested, and the Potency was 2.13 µM (active).
For N/C(=N\OC(=O)c1ccc2c(c1)OCO2)c1ccc(Br)cc1, the Potency was 1.69 µM (active).
In the case of O=C(/C=C/c1ccc(Cl)cc1Cl)NCc1ccco1, the Potency is reported as 7.57 µM (active).
For COc1cc(/C=C2/C(=O)NN(c3cccc(Cl)c3)C2=O)cc(Br)c1O, the Potency was 30.1 µM (active).
In the case of COc1cc(/C=C2/C(=O)NN(c3ccc(F)cc3)C2=O)cc([N+](=O)[O-])c1O, the Potency is reported as 26.9 µM (active).
C#CCOc1ccc(/C=C2/C(=O)NN(c3ccccc3)C2=O)cc1OC was tested, and the Potency was 0.849 µM (active).
For Cc1cc(NC(=O)COc2ccc(Cl)cc2Cl)n(CCC#N)n1, the Potency was 19 µM (active).
CSc1ncccc1C(=O)Nc1nc2ccc(F)cc2s1 was tested, and the Potency was 19 µM (active).
With NS(=O)(=O)c1ccc2nc(NC(=O)C3=COCCO3)sc2c1 the Potency was 12 µM (active).
With Cc1ccc(-c2nc(C#N)c(NCCCn3ccnc3)o2)cc1 the Potency was 21.3 µM (active).
COC(=O)c1ccc(/C=C2/C(=O)Oc3ccccc32)cc1 was tested, and the Potency was 2.69 µM (active).
COc1ccc2nc(Nc3nc(-c4cc5ccccc5oc4=O)cs3)sc2c1 was tested, and the Potency was 0.849 µM (active).
O=c1oc2ccccc2cc1-c1csc(Nc2ccc(O)cc2)n1 was tested, and the Potency was 5.36 µM (active).
For COc1ccc2nc(Nc3nc(-c4ccncc4)cs3)sc2c1, the Potency was 1.51 µM (active).
In the case of COc1ccc2nc(Nc3nc4cc5c(cc4s3)OCCO5)sc2c1, the Potency is reported as 9.53 µM (active).
